Experimental data reported in PubChem BioAssay AID1745853 (National Center for Advancing Translational Sciences (NCATS), 2022).
About 970 (3.9%) of roughly 25,000 compounds were called active. Not shown: some 8% with an inconclusive outcome. This is one part of a sample in which actives are shown more often than they occur. The rule behind the calls is not given here.

How the values were obtained:
Experiment in all cases: Primary Screen for Target Class Profiling of Small Molecule Inhibitors of Methyltransferases
[1] = target: Catechol O-methyltransferase (Homo sapiens) (UniProt P21964); conditions: purified enzyme, MTase-Glo SAH luminescence; activity change, negative = inhibition: at 40 µM, stronger effect = lower value; outcome: 40 uM
Chain of Catechol O-methyltransferase (Homo sapiens) (P21964 whole entry, looked up): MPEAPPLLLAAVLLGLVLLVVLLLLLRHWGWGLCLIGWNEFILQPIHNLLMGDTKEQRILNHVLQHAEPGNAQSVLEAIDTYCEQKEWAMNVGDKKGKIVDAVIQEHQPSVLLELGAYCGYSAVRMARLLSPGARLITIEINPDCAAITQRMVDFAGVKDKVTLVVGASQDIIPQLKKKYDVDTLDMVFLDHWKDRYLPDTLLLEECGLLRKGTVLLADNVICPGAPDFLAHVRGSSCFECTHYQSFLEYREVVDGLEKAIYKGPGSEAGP
From the text: (§1) PI: Matthew D. Hall Ph.D. and Quinlin M. Hanson Ph.D.
(§2) National Center for Advancing Translational Sciences (NCATS)
(§3) National Institute of Health (NIH), Rockville, MD
(§4) Target class profiling (TCP) is a chemical biology approach amenable to investigating understudied biological targets. TCP is achieved by developing a generalizable assay platform and applying it to screen a curated set of compound libraries against representative members of a target class. Small molecule methyltransferases (SMMTase) are a subclass of methyltransferase that act on metabolites to modulate signaling pathways, metabolize xenobiotics, or balance the available methyl pool. We screened four curated libraries totaling 27,574 unique compounds against the SMMTases nicotinamide N-methyltransferase (NNMT), phenylethanolamine N-methyltransferase (PNMT), histamine N-methyltransferase (HNMT), glycine N-methyltransferase (GNMT), catechol O-methyltransferase (COMT), and guanidinoacetate N-methyltransferase (GAMT). The data generated by this TCP can be leveraged for informed tool molecule development. For example, in the associated publication we identified a chemotype of HNMT-selective inhibitors. Additionally, we identified a putative SMMTase-selective inhibitor with potential as a tool molecule for studying broader methyltransferase biology.
(§5) High-through put screening assays were developed at the National Center for Advancing Translational Science (NCATS) for the enzymes NNMT, PNMT, HNMT, GNMT, COMT, and GAMT. Enzymatic activity was measured as a function of SAM cofactor conversion using the MTase Glo kit (Promega) for all enzymes. All assays were performed in 1536-well format with substrates and SAM concentrations at KM values. Enzyme concentration and assay timing were optimized for 10-20% SAM conversion. Initial screening of 27,574 compounds was done as single-point assays using the highest compound concentration (40 uM). […] These compounds were replated in 11-point dose response and assayed against NNMT, PNMT, HNMT, GNMT, COMT, GAMT, and a counter-assay. The IC50 and efficacy (maximal response) values were determined for each dose-response curve. These values are also accounted for in the area under the curve (AUC) values.
(§6) PROTOCOL TABLE (as described by Inglese J, Shamu CE and Guy RK. 2007)
(§7) SEQUENCE No. (e.g., 1, 2, 3, etc.); […] (e.g., Cells, Incubation, Reagent, etc.); VALUE; DESCRIPTION.
(§8) 1; Reagent; 2 uL; SMMTase Enzyme (2x) in reaction buffer, columns 1- 48.
(§9) 2; Reagent; 1 uL; SAM (4x) in reaction buffer, columns 1-48.
(§10) 3; Controls; 23 nL; DMSO in column 4; sinefungin in DMSO (0 uM - 40 uM) in 7-point 1:2 dilution series (n = 2) in column 2.
(§11) 4; Compounds; 23 nL; Columns 5-48.
(§12) 5; Reagent; 1 uL; Substrate (4x) in reaction buffer, columns 2-48.
(§13) 6; Time; 20-30 min; Incubation.
(§14) 7; Reagent; 1 uL; MTase-Glo reagent (5X), columns 1-48.
(§15) 8; Time; 30 min; Incubation.
(§16) 9; Reagent; 5 uL; MTase-Glo Detection reagent, columns 1-48.
(§17) 10; Time; 30 min; Incubation, luminescence evolution.
(§18) 11; Detection; Luminescence; ViewLux uHTS Microplate Imager (PerkinElmer).
(§19) NOTES (numbers refer to Sequence numbers above)
(§20) 1, 2, 5. White Medium Binding Greiner 1536-well plates (Cat #789175-F, Greiner Bio-One, Monroe, NC); Reaction buffer: 50 mM Tris, pH 8.0, 3 mM MgCl2, 1 mM EDTA, 50 mM NaCl, 1 mM DTT, and 0.1 mg/mL BSA. Evaporation was prevented by covering assay plates with metal lids containing holes to allow gas diffusion.
(§21) 1. Six SMMTase were profiled: HNMT, GNMT, PNMT, COMT, NNMT, GAMT
(§22) 5. The corresponding substrate was used for each enzyme: HNMT - 5.3 uM Histamine; GNMT - >500 uM Glycine; PNMT - 16.2 uM Norephinephrine; COMT - 13.7 uM Norephinephrine; NNMT - 3.8 uM Nicotinamide; GAMT - 2.5 uM Guanidinoacetate.6, 8, 10. Room temperature
(§23) 6. Final reaction conditions: 10 nM COMT, 5 uM SAM, 15 uM norepinephrine, 50 mM Tris, pH 8.0, 3 mM MgCl2, 1 mM EDTA, 50 mM NaCl, 1 mM DTT, and 0.1 mg/mL BSA; refer to tables 2 and S1 for specific timing.
8. […]

[2] = target: Glycine N-methyltransferase (Homo sapiens) (UniProt Q14749); conditions: purified enzyme, MTase-Glo SAH luminescence; measured here: GNMT inhibition; at 40 µM; stronger effect = lower value
Chain of Glycine N-methyltransferase (Homo sapiens) (Q14749 whole entry, looked up): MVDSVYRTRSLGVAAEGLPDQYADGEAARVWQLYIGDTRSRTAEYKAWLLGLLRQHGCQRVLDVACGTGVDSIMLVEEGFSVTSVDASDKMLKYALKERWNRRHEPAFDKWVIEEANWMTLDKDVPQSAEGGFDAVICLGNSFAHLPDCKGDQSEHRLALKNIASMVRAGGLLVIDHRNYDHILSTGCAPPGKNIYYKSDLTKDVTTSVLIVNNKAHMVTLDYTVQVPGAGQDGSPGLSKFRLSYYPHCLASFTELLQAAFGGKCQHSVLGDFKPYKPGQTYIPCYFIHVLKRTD
From the text: as §1, §2, §3, §4, §5, §6, §7, §8, §9, §10, §11, §12, §13, §14, §15, §16, §17, §18, §19, §20, §21, §22, §23
8. […]

[3] = target: Guanidinoacetate N-methyltransferase (Homo sapiens) (UniProt Q14353); conditions: purified enzyme, MTase-Glo SAH luminescence; measured here: GAMT inhibition; at 40 µM; stronger effect = lower value
From the text: as §1, §2, §3, §4, §5, §6, §7, §8, §9, §10, §11, §12, §13, §14, §15, §16, §17, §18, §19, §20, §21, §22, §23
8. […]

[4] = target: Histamine N-methyltransferase (Homo sapiens) (UniProt P50135); conditions: purified enzyme, MTase-Glo SAH luminescence; measured here: HNMT inhibition; at 40 µM; stronger effect = lower value
Chain of Histamine N-methyltransferase (Homo sapiens) (P50135 whole entry, looked up): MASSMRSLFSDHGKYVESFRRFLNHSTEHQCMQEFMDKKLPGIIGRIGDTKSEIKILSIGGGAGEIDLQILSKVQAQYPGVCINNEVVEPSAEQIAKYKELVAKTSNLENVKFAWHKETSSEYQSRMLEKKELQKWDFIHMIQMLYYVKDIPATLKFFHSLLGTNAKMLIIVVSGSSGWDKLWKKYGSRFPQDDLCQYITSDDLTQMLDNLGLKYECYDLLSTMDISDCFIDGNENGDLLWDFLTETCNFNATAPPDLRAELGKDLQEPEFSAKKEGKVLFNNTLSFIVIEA
From the text: as §1, §2, §3, §4, §5, §6, §7, §8, §9, §10, §11, §12, §13, §14, §15, §16, §17, §18, §19, §20, §21, §22, §23
8. […]

[5] = target: Nicotinamide N-methyltransferase (Homo sapiens) (UniProt P40261); conditions: purified enzyme, MTase-Glo SAH luminescence; measured here: NNMT inhibition; at 40 µM; stronger effect = lower value
Chain of Nicotinamide N-methyltransferase (Homo sapiens) (P40261 whole entry, looked up): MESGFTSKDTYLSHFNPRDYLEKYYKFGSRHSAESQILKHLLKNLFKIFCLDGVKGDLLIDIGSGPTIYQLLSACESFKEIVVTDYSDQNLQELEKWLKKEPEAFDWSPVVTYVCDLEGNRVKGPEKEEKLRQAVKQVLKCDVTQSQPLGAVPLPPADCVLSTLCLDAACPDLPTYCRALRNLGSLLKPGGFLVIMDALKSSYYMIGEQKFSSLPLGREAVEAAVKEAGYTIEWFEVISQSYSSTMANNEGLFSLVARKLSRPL
From the text: as §1, §2, §3, §4, §5, §6, §7, §8, §9, §10, §11, §12, §13, §14, §15, §16, §17, §18, §19, §20, §21, §22, §23
8. […]

[6] = target: Phenylethanolamine N-methyltransferase (Homo sapiens) (UniProt P11086); conditions: purified enzyme, MTase-Glo SAH luminescence; measured here: PNMT inhibition; at 40 µM; stronger effect = lower value
Chain of Phenylethanolamine N-methyltransferase (Homo sapiens) (P11086 whole entry, looked up): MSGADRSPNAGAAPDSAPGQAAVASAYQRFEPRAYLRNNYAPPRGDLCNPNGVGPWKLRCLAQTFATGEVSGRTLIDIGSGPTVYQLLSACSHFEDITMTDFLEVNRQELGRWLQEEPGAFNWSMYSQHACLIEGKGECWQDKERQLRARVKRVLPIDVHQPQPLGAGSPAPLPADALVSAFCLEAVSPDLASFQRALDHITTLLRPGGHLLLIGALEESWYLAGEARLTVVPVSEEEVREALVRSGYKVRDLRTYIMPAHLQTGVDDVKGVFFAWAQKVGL
From the text: as §1, §2, §3, §4, §5, §6, §7, §8, §9, §10, §11, §12, §13, §14, §15, §16, §17, §18, §19, §20, §21, §22, §23
8. […]
% is set by controls: 0 for no effect and ±100 for the full control effect.

Row | Structure (SMILES) | activity change, negative = inhibition [1] | activity change, negative = inhibition [2] [%] | activity change, negative = inhibition [3] [%] | activity change, negative = inhibition [4] [%] | activity change, negative = inhibition [5] [%] | activity change, negative = inhibition [6] [%]
1 | CCCN1C(=O)c2cc(C(=O)N3CCC(C)CC3)nn2CC1(C)C(=O)NC1CCCC1 (stereo not drawn) | -0.787% (inactive) | -3.38 | 3.26 | 4.03 | -4.98 | -1.07
2 | CC(F)(F)CN1CCOc2c(nn(-c3ccccc3Cl)c2-c2ccc(Cl)cc2)C1=O | -4.89% (active) | -72.3 | -2.43 | -6.67 | -49.1 | -14.4
3 | Cn1c(=O)n(C)c2cc(Nc3nc4ccccc4nc3NS(=O)(=O)c3ccc(Cl)cc3)ccc21 | 3.8% (inactive) | 7.68 | -3.35 | -4.47 | 0.13 | -6.48
4 | CN1CCCN(S(=O)(=O)c2cccs2)c2ccccc21 | -6.9% (inactive) | -11.1 | -3.04 | -16.1 | -12.8 | -18.8
5 | CCOC(=O)c1cc2n(n1)CC(C)(C(=O)NCc1ccc(F)cc1)N(Cc1ccccc1OC)C2=O (stereo not drawn) | -3.88% (inactive) | -3.75 | 3.18 | 0.898 | -7.43 | -5.73
6 | CCOC(=O)c1ccc(N2C(=O)CSc3c(c4ccccc4n3C)C2C(=O)NCc2ccccc2)cc1 (stereo not drawn) | 8.93% (inactive) | 13.6 | 0.807 | 10.5 | 10.6 | 10.2
7 | CCCn1c(=O)c2cc(Cl)ccc2n2c(SCC(=O)Nc3ccc(Cl)cc3)nnc12 | -0.206% (inactive) | -6.08 | 4.35 | 1.24 | -3.29 | 1.76
8 | Cc1ccc(N2C(=O)c3cc(-c4ccco4)nn3CC2(C)C(=O)NC2CCCCC2)cc1Cl (stereo not drawn) | -4.47% (inactive) | -10.8 | 2.7 | -6.61 | -7.94 | -7.34
9 | COC(=O)[C@]12C(=O)C(C)=C(O)[C@@]1(C)C(C)=CC1[C@@]34CC[C@@H](OC(C)=O)C(C)(C)C3[C@H](C[C@]12C)OC4=O (stereo partly drawn) | 5.51% (inactive) | 0 | 3.85 | 9.8 | -6.73 | 3.04
10 | COc1cccc(S(=O)(=O)N2CCC([C@H]3[C@@H](OC)C(=O)N3C(C)C)CC2)c1 | -16.7% (inactive) | -11 | -0.234 | -8.83 | -11.7 | -7.58
11 | CCn1c(=O)n(CC)c2cc(S(=O)(=O)Nc3ccc(Br)c(C)c3)c(Cl)cc21 | -4.03% (inactive) | -3.14 | 3.91 | -0.387 | -1.18 | -4.27
12 | CN(CCc1ccccn1)c1ncccc1CNC(=O)C1CCc2ccccc21 (stereo not drawn) | -4.9% (inactive) | -5.71 | -6.23 | -3.62 | -10.6 | -5.62
13 | COCCN1CC2(CCC1=O)CCN(C(=O)[C@@H]1C[C@@H](O)CN1)CC2 | 4.29% (inactive) | -0.827 | -1.32 | 1.21 | 0.29 | -19.8
14 | CCn1ccnc1CN(C)C(=O)c1cc(COc2ccccc2F)[nH]n1 | 4.03% (inactive) | -2.18 | -0.135 | -1.52 | -4 | -1.63
15 | CCCn1c(=O)c2ccc(C(=O)NC(C)C)cc2n2c(=O)n(CC(=O)NCc3ccccc3Cl)nc12 | 4.33% (inactive) | 2.57 | 1.92 | 6.44 | 8 | 4.03
16 | COc1ccc(NC(=O)CSc2nnc3n(CCCOC(C)C)c(=O)c4ccccc4n23)cc1 | 6.36% (inactive) | 1.3 | 1.9 | 7.77 | 6.56 | 5.87
17 | CC1(C)CCC2(C(=O)OC3OC(COC4OC(CO)C(O)C(O)C4O)C(O)C(O)C3O)CCC3(C)C(=CCC4C5(C)CCC(O)C(C)(C(=O)O)C5CCC43C)C2C1O (stereo not drawn) | -56.4% (active) | 0 | 5.96 | 11.8 | -7.28 | 4.84
18 | CC1CCC(Nc2nc3c(-c4cccc(F)c4)nnn3c3ccccc23)CC1 (stereo not drawn) | -4.07% (inactive) | 0.278 | 0 | -0.849 | -6.58 | -5.44
19 | Cc1cc(Cl)ccc1OCC(=O)N1CC(CO)C2(CCNCC2)C1 (stereo not drawn) | 2.63% (inactive) | -0.912 | -2.42 | -7.34 | 1.44 | 4.28
20 | CC1CCCC(NC(=O)C2(C)Cn3c(cc4sccc43)C(=O)N2c2ccc(Cl)cc2)C1C (stereo not drawn) | -1.19% (inactive) | -1.5 | 2.58 | -0.753 | 2.89 | -5.61
21 | CCCN1C(=O)c2cc(C(=O)NCc3cc(Br)ccc3OC)nn2CC1(C)C(=O)NC1CCCC1 (stereo not drawn) | -2.6% (inactive) | -4.66 | -1.16 | -1.31 | -2.91 | -4.59
22 | CCCS(=O)(=O)N1CCCC(Cn2c(C)nc3cccnc32)C1 (stereo not drawn) | -1.28% (active) | -90.9 | -3.03 | -2.37 | -5.85 | -1.53
23 | CCCS(=O)(=O)NCC1Cn2cccc2C(=O)N1CCOC (stereo not drawn) | 2.41% (inactive) | 0.792 | -0.491 | 0.026 | -3.41 | 0.672
